Consider ten compounds from PubChem BioAssay (EPA / NIEHS).

Assay [1] has as its target human RAR-related Orphan Receptor gamma (RORg), RORC (gene 6097) (UniProt P51449). The assay can be described thus: ATG_RORg_TRANS: Attagene TRANS-FACTORIAL HepG2 Assay for human RAR-related Orphan Receptor gamma (RORg) (AID 2283011; active = hit-call score of the fitted dose curve at least 0.9, where 1 is the maximum). In short, it runs like this: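 Readout: reporter transcript induction (RT-PCR, fluorescent primer extension, capillary electrophoresis) after 24 h compound exposure of transiently transfected HepG2 cells carrying a RORg-Gal4 chimera and GAL4-UAS reporters; DMSO served as baseline, with increasing signal fitted.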

Assay [2] concerns the target Retinoic acid receptor RXR-alpha (Homo sapiens) (UniProt P19793). The assay can be described thus: ATG_RXRa_TRANS: Attagene TRANS-FACTORIAL HepG2 Assay for human Retinoid X Receptor alpha (RXRa) (AID 2283012; active = hit-call score of the fitted dose curve at least 0.9, where 1 is the maximum). In short, it runs like this:
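TRANS format reporting activity of exogenous RXRa-Gal4 chimera in transiently transfected HepG2, 24 h exposure. Reporter transcripts quantified by RT-PCR with capillary electrophoresis, with gain of signal scored relative to DMSO.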

In assay [3] the target is human Retinoid X Receptor beta (RXRb), RXRB (gene 6257) (UniProt P28702). Put plainly: ATG_RXRb_TRANS: Attagene TRANS-FACTORIAL HepG2 Assay for human Retinoid X Receptor beta (RXRb) (AID 2283013; active = hit-call score of the fitted dose curve at least 0.9, where 1 is the maximum). In outline:
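Readout is reporter transcript induction after 24 h dosing. It is measured by RT-PCR of total RNA followed by fluorescent capillary electrophoresis. HepG2 liver cells carry transfected multiple reporter units driven by an exogenous RXRb-Gal4 fusion; activity is relative to DMSO.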

Assay [4] has as its target human Thyroid Receptor alpha (THRa1), THRA (gene 7067) (UniProt P10827). Put plainly: ATG_THRa1_TRANS: Attagene TRANS-FACTORIAL HepG2 Assay for human Thyroid Receptor alpha (THRa1) (AID 2283014; active = hit-call score of the fitted dose curve at least 0.9, where 1 is the maximum). In outline:
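HepG2 cells transiently transfected with multiplexed GAL4-UAS reporter units for exogenous chimeric THRa1-Gal4; reporter mRNA measured 24 h after dosing by RT-PCR, 6-FAM labelling, HpaI digestion and capillary electrophoresis. Gain-of-signal fitted versus DMSO baseline.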

Assay [5] deals with human Vitamin D Receptor (VDR), VDR (gene 7421) (UniProt P11473). The assay can be described thus: ATG_VDR_TRANS: Attagene TRANS-FACTORIAL HepG2 Assay for human Vitamin D Receptor (VDR) (AID 2283022; active = hit-call score of the fitted dose curve at least 0.9, where 1 is the maximum). In short, it runs like this: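 HepG2 cells were transiently transfected with multiple GAL4-UAS reporter units, so signal reflects exogenous chimeric receptor-Gal4 activity. After 24 h compound exposure, reporter mRNA was measured by RT-PCR, fluorescent labelling and capillary electrophoresis, fitted for gain of signal versus DMSO.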
Sequence of human Vitamin D Receptor (VDR), VDR (gene 7421) (P11473 whole entry, looked up, the tested form may be a part): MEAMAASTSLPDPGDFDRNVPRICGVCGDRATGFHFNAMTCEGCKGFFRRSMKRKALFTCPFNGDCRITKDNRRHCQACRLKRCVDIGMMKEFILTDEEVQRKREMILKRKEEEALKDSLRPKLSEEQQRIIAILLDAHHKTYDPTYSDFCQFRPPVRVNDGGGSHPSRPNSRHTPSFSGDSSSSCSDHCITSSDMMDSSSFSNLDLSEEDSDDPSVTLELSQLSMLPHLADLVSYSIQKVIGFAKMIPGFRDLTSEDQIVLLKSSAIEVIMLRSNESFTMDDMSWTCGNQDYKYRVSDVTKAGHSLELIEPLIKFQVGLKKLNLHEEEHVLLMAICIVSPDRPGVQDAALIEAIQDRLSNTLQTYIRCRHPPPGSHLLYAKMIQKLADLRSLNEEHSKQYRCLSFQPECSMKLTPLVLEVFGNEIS

Read-out in assay [6]: Interleukin-1 alpha (IL1a), IL1A (gene 3552)
Put plainly: BSK_BE3C_IL1a: BioMAP Diversity Plus: BE3C Assay for Interleukin-1 alpha (IL1a) Biomarker Activity (AID 2283016). The conditions noted are these: primary human bronchial epithelial cells; actives raise or lower the signal. In outline:
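IL-1a measured by ELISA after 24 h treatment of human primary bronchial epithelial cells, with gain or loss of signal fitted versus DMSO. Parallel cultures stained with SRB gauge overt cytotoxicity.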

Read-out in assay [7]: Monocyte Chemoattractant Protein-1 (MCP1), CCL2 (gene 6347)
Put plainly: BSK_3C_MCP1: BioMAP Diversity Plus: 3C Assay for Monocyte Chemoattractant Protein-1 (MCP1) Biomarker Activity (AID 2283017). As to conditions: primary human endothelial cells (HUVEC); actives raise or lower the signal. In short, it runs like this:
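Primary human umbilical vein endothelial cells (3C system) were exposed to test chemical for 24 h, after which MCP-1 was quantified by ELISA. Activity was fitted bidirectionally against DMSO as negative control and baseline.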

Read-out in assay [8]: Monocyte Chemoattractant Protein-1 (MCP1), CCL2 (gene 6347)
The assay can be described thus: BSK_4H_MCP1: BioMAP Diversity Plus: 4H Assay for Monocyte Chemoattractant Protein-1 (MCP1) Biomarker Activity (AID 2283018). As to conditions: primary human endothelial cells (HUVEC); actives raise or lower the signal. In outline: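 ELISA of MCP-1 (CCL2) 24 h after chemical dosing of HUVEC in the BioMAP 4H system. Gain or loss versus DMSO fitted; parallel SRB staining (560 nm) tracked overt cytotoxicity.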

Read-out in assay [9]: Human Leukocyte Antigen - DR isotype (HLADR), HLA-DRA (gene 3122)
The assay can be described thus: BSK_3C_HLADR: BioMAP Diversity Plus: 3C Assay for Human Leukocyte Antigen - DR isotype (HLADR) Biomarker Activity (AID 2283019). The conditions noted are these: primary human endothelial cells (HUVEC); actives raise or lower the signal. In short, it runs like this: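 Primary human umbilical vein endothelial cells (3C system) were dosed with compound and cell-surface HLA-DR was quantified by ELISA at 24 h. Activity was fitted bidirectionally against DMSO as negative control and baseline.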

Read-out in assay [10]: Interleukin-8 (IL8), CXCL8 (gene 3576)
The assay can be described thus: BSK_3C_IL8: BioMAP Diversity Plus: 3C Assay for Interleukin-8 (IL8) Biomarker Activity (AID 2283020). As to conditions: primary human endothelial cells (HUVEC); actives raise or lower the signal. In short, it runs like this:
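IL-8 was measured by ELISA in HUVEC cultures 24 h after chemical dosing, with gain or loss of signal fitted relative to DMSO. Parallel SRB total-protein staining tracked overt cytotoxicity.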

Read-out in assay [11]: Monokine induced gamma interferon (MIG), CXCL9 (gene 4283)
The assay can be described thus: BSK_3C_MIG: BioMAP Diversity Plus: 3C Assay for Monokine induced gamma interferon (MIG) Biomarker Activity (AID 2283021).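 As to AC50: MIG protein level measured by immunoassay in the treated endothelial cultures.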 The conditions noted are these: primary human endothelial cells (HUVEC); actives raise or lower the signal. In outline:
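ELISA measurement of MIG in human umbilical vein endothelial cells 24 h after treatment. Cytotoxicity tracked by SRB staining in parallel cultures; gain or loss of signal fitted relative to DMSO.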

Assay [12] can be described thus: BSK_3C_SRB: Viability Assessment in the BioMAP Diversity Plus: 3C Assay (AID 2283023).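 Also: fitted both ways against DMSO so a hit may be signal rise or drop.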 As to conditions: primary human endothelial cells (HUVEC). In outline:
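Primary human umbilical vein endothelial cells in the 3C system were read 24 h after compound dosing. Total protein was stained with 0.1% sulforhodamine B after 10% TCA fixation and read at 560 nm, with bidirectional fitting against DMSO as baseline.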

Read-out in assay [13]: Matrix Metallopeptidase 1 (MMP1), MMP1 (gene 4312)
The assay can be described thus: BSK_BE3C_MMP1: BioMAP Diversity Plus: BE3C Assay for Matrix Metallopeptidase 1 (MMP1) Biomarker Activity (AID 2283024). As to conditions: primary human bronchial epithelial cells; actives raise or lower the signal. In outline:
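ELISA measurement of MMP-1 after 24 h compound exposure of primary human bronchial epithelial cells. Changes in either direction fitted relative to DMSO; parallel SRB staining checked overt cytotoxicity.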

Read-out in assay [14]: Pselectin, SELP (gene 6403)
Put plainly: BSK_4H_Pselectin: BioMAP Diversity Plus: 4H Assay for Pselectin Biomarker Activity (AID 2283026). As to conditions: primary human endothelial cells (HUVEC); actives raise or lower the signal. In outline: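 ELISA of surface P-selectin on HUVEC, 24 h after dosing, with parallel SRB staining (0.1% after 10% TCA fixation, 560 nm) for overt cytotoxicity. Activity fitted in both directions relative to DMSO.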

Assay [15] in a line: BSK_4H_SRB: Viability Assessment in the BioMAP Diversity Plus: 4H Assay (AID 2283027).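 Also: cells exposed to compound for 24 h before staining.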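 As to AC50: curves fitted both ways versus DMSO so AC50 may be loss or gain.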 As to conditions: primary human endothelial cells (HUVEC). In short, it runs like this: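 HUVEC, 24 h post-dose; 10% TCA fix, 0.1% SRB stain, A560 nm. Total protein = overt cytotoxicity, parallel to biomarker read. Bidirectional fit vs DMSO baseline.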
A short description of assay [16]: BSK_BE3C_SRB: Viability Assessment in the BioMAP Diversity Plus: BE3C Assay (AID 2283028). The conditions noted are these: primary human bronchial epithelial cells. In short, it runs like this:
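Human primary bronchial epithelial cells were exposed to test chemicals for 24 h. Total protein in parallel cultures was then measured by staining with 0.1% sulforhodamine B after 10% TCA fixation, with absorbance read at 560 nm. Activity was fitted bidirectionally against DMSO.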

Read-out in assay [17]: Thrombomodulin, THBD (gene 7056)
Put plainly: BSK_3C_Thrombomodulin: BioMAP Diversity Plus: 3C Assay for Thrombomodulin Biomarker Activity (AID 2283029). As to conditions: primary human endothelial cells (HUVEC); actives raise or lower the signal. In outline: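 ELISA measurement of thrombomodulin on HUVEC surface 24 h after chemical dosing; activity fitted in both directions relative to DMSO vehicle.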

Read-out in assay [18]: E-selectin (Homo sapiens) (UniProt P16581)
The assay can be described thus: BSK_3C_Eselectin: BioMAP Diversity Plus: 3C Assay for Eselectin Biomarker Activity (AID 2283015).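 Also: cell surface E-selectin protein quantified by ELISA 24 h after dosing.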 The conditions noted are these: primary human endothelial cells (HUVEC); actives raise or lower the signal. In short, it runs like this:
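Primary human umbilical vein endothelial cells (3C system) were dosed with chemical and cell-surface E-selectin measured by ELISA 24 h later. Bidirectional curve fitting used DMSO as negative control and baseline.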

Assay [19] is described as follows: BSK_3C_Vis: BioMAP Diversity Plus: 3C Assay for Morphology Visualization (AID 2283025).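 Also: fitted both ways so gain or loss versus DMSO counts.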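 As to AC50: light microscopy image of cell morphology used as background control.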 The conditions noted are these: primary human endothelial cells (HUVEC). In short, it runs like this:
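Light-microscopy visualization of HUVEC cultures at 24 h post-treatment, with DMSO as baseline for bidirectional fitting.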

Structures are written as SMILES. Values joined by “and” are separate entries in the source; they are usually repeats but may differ in a detail not shown here. Equal values may be shown once. Inconclusive results are not listed. Active and inactive are the calls of the source. The calls were made as follows, unless noted: active = hit-call score of the fitted dose curve at least 0.9, where 1 is the maximum; inactive = score below 0.9.

Sequence of human Thyroid Receptor alpha (THRa1), THRA (gene 7067) (P10827 whole entry, looked up, the tested form may be a part): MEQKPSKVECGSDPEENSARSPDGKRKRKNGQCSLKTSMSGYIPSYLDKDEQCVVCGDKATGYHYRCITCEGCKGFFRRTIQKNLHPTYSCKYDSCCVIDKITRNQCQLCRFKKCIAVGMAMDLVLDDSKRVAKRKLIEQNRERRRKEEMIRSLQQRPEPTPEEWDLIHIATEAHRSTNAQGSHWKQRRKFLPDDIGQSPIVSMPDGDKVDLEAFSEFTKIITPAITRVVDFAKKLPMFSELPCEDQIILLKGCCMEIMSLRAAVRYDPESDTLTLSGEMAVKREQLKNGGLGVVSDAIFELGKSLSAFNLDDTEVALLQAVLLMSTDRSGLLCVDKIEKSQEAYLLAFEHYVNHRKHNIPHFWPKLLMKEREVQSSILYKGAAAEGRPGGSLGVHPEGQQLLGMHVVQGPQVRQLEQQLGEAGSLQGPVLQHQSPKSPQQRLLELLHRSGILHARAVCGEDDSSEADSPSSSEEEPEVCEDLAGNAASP
Sequence of human Retinoid X Receptor beta (RXRb), RXRB (gene 6257) (P28702 whole entry, looked up, the tested form may be a part): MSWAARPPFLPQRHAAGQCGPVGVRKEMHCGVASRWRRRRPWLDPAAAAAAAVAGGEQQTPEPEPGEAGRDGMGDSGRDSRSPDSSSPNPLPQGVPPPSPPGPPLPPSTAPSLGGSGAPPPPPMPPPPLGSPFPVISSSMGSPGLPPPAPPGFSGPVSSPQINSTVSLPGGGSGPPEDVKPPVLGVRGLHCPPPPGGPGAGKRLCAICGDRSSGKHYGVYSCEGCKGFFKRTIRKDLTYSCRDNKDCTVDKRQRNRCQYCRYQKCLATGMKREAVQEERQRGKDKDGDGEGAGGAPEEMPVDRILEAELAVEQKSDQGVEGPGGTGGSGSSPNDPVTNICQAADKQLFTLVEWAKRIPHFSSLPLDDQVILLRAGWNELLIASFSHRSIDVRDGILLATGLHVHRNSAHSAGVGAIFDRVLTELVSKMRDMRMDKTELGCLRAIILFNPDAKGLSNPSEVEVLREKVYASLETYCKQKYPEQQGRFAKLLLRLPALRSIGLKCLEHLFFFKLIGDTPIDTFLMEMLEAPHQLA
Sequence of Retinoic acid receptor RXR-alpha (Homo sapiens) (P19793 whole entry, looked up, the tested form may be a part): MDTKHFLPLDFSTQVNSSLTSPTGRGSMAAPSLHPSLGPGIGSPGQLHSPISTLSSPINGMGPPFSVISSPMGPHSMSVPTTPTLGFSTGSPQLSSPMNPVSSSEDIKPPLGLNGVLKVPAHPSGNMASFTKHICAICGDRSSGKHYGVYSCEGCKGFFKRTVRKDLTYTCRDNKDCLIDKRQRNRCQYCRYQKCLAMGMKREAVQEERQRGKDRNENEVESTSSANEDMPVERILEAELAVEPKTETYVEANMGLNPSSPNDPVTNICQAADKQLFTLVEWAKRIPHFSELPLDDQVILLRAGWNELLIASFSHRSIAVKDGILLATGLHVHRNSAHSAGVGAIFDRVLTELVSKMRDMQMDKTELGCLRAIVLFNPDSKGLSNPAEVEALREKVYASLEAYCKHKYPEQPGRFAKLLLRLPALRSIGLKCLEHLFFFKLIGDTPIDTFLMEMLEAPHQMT
Sequence of human RAR-related Orphan Receptor gamma (RORg), RORC (gene 6097) (P51449 whole entry, looked up, the tested form may be a part): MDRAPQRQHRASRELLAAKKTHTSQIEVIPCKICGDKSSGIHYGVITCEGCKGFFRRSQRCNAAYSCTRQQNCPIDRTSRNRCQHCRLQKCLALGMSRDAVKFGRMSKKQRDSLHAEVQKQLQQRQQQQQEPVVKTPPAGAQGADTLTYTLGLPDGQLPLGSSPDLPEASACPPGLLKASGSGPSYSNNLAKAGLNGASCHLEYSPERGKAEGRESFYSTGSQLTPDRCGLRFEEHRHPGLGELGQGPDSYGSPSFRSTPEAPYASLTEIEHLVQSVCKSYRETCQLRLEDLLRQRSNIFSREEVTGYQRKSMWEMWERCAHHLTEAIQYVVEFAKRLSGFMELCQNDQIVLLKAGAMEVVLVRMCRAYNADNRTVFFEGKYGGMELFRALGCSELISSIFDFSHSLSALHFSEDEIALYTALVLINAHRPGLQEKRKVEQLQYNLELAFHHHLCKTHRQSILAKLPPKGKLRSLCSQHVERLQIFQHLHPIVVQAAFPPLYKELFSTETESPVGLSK
Sequence of E-selectin (Homo sapiens) (P16581 whole entry, looked up): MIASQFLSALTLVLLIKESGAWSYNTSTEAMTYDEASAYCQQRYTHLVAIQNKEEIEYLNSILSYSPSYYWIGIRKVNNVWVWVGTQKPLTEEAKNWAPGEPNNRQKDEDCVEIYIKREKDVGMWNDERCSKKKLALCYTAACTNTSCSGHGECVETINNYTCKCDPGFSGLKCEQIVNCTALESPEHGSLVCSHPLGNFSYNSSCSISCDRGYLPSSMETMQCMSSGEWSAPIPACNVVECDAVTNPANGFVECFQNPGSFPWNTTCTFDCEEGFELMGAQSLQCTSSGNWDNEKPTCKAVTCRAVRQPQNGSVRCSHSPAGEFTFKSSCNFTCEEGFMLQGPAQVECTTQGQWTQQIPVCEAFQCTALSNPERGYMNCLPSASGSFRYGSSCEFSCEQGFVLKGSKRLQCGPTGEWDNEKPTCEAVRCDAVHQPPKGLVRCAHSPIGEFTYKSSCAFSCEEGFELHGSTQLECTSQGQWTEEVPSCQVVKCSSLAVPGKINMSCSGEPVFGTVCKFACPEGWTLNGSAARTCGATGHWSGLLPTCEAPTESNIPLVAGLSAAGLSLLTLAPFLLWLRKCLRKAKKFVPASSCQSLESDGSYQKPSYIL

With `CCC[Si](OC)(OC)OC`, the compound was called inactive in assay [1], in [2], in [3], in [4] and in assay [5].
With `CC(CCC(=O)O)(c1ccc(O)cc1)c1ccc(O)cc1`, the call in assay [1], in [2], in [4], in assay [6], in assay [7] and in [8] was inactive. Also, the outcome in assay [9], in [10], in [11], in assay [5], in assay [12] and in [13] was inactive. Besides, the result in assay [14], in assay [15], in [16] and in [17] was inactive.
As to `O=C(Cl)c1c(Cl)c(Cl)c(C(=O)Cl)c(Cl)c1Cl`, the call in assay [1], in assay [2], in assay [18], in [6], in assay [7] and in [8] was inactive. Besides, the outcome in assay [9], in [10], in assay [11], in assay [12], in assay [13] and in assay [19] was inactive. For the same compound, the result in assay [14], in assay [15], in [16] and in assay [17] was inactive. Moreover, the AC50 in assay [3] is 100 µM (active).
For `Cc1cc(C)c(C=O)c(C)c1`, the outcome in [1], in [2], in assay [3], in assay [4] and in assay [5] was inactive.
`CCCCCCCCCC[N+](C)(CCCCCCCCCC)CCC[Si](OC)(OC)OC`: the compound was called inactive in assay [1], in [2], in [3], in assay [4] and in assay [5].
Regarding `O=C(O)C(F)(F)C(F)(F)C(F)(F)C(F)(F)C(=O)O`, the compound was classed as inactive in [1], in assay [2], in [6], in [7], in [8] and in [9]. Besides, the outcome in assay [10], in assay [11], in assay [5], in assay [12], in assay [13] and in assay [14] was inactive. The result in assay [15], in [16] and in [17] was inactive.
Take `Nc1ncnc2nc[nH]c12`: the result in assay [1], in [2] and in [4] was inactive.
For the compound `CC(=O)OC(C)c1ccccc1` (stereo not drawn), the compound was called inactive in assay [1], in assay [2], in assay [4] and in [5].
On to `CCCCCCCCCCCCC`, for which the result in [1], in assay [2], in [3], in assay [4] and in assay [5] was inactive.
Take `COc1ccc(C(=O)/C(Br)=C\C(=O)O)cc1`: the call in assay [1], in [2], in assay [3], in [4], in assay [5] and in assay [12] was inactive. Also, the outcome in [13] and in assay [16] was inactive. For the same compound, the AC50 in [6] was 25.5 µM (active) and 15.9 µM (active); in assay [7], 28.8 µM (active) and 30.2 µM (active); in assay [8], 16.6 µM (active) and 29.4 µM (active); in assay [9], 12.4 µM (active) and 20 µM (active); in assay [10], 20 µM (active) and 25.9 µM (active); in [11], 35.3 µM (active) and 34.3 µM (active). Moreover, the AC50 in [19] is 37.4 µM (active) and 37.5 µM (active); in [14], 6.04 µM (active) and 16.3 µM (active); in assay [15] it was 20 µM (active) and 17.1 µM (active); in assay [17], 34.9 µM (active) and 35.4 µM (active).
